Screening results from PubChem.
G9a inh: qHTS Assay for Inhibitors of Histone Lysine Methyltransferase G9a; actives 8.8% (n = 350,000); Histone-lysine N-methyltransferase EHMT2 (Homo sapiens), Q96KQ7; Potency, µM (series often up to 102 µM), most hits filed as inhibitors; G9a H3K9 monomethylation, AlphaScreen, 2 h; AID 504332, 2011; further: nearly all actives have a fitted effect of over 75% in size
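Signal arises when biotinylated H3K9 peptide, once monomethylated, bridges streptavidin donor and antibody-captured acceptor beads. Enzyme at 20 nM was preincubated 15 min with test compounds; peptide 500 nM and SAM 20 uM then reacted for 2 h.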
12-LOX inh: Primary qHTS assay for inhibitors of human arachidonate 12S-lipoxygenase (ALOX12): Round 2 | Polyunsaturated fatty acid lipoxygenase ALOX12 (Homo sapiens), P18054 | Potency, µM (highest dose often 108 µM), actives largely listed as inhibitors | actives 1.1% (n = 580,000) | purified 12hLO, xylenol orange hydroperoxide absorbance
Target sequence (P18054 whole entry, looked up): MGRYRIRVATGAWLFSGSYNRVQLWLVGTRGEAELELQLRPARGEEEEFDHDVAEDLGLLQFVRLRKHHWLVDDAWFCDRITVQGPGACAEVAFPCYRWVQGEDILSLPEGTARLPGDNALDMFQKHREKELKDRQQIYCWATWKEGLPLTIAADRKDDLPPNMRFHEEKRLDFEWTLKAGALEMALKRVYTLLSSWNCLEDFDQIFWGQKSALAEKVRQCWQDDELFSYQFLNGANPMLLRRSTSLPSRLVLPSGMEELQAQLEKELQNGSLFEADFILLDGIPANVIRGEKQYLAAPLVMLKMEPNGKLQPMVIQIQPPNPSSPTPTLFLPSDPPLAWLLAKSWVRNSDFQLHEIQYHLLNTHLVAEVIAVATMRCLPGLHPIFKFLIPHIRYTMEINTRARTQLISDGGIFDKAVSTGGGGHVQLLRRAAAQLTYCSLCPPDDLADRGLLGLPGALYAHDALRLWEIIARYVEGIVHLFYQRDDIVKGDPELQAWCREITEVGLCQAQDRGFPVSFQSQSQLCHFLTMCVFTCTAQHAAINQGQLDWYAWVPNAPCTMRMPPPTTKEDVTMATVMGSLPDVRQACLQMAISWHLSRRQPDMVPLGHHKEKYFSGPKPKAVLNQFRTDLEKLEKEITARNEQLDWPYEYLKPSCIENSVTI
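Purified human 12hLO (150 nM final) in 25 mM Hepes, 0.01% Triton X-100, pH 7.0 was preincubated 15 min at room temperature with compound. Then 40 uM arachidonic acid was added, 30 min. Hydroperoxide was read by Fe-XO absorbance ratio 573/405 nm.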
VDR inhibitor: Inhibitors of the vitamin D receptor (VDR): qHTS; Vitamin D3 receptor (Homo sapiens), P11473; VDR-SRC2-3 peptide fluorescence polarization, 2 h; Potency, µM, most hits filed as inhibitors; actives 0.93% (n = 400,000); AID 504847, 2011
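Two reagent solutions held at 4 deg C in the dark were dispensed, compounds pinned at 23 nl, and the mixture incubated 2 h at room temperature. Read-out: fluorescence polarization of VDR–SRC2-3 peptide binding.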
Sfp PPTase inh: qHTS Assay for Inhibitors of Bacillus subtilis Sfp phosphopantetheinyl transferase (PPTase) | 4'-phosphopantetheinyl transferase ffp (Bacillus subtilis), Q9F4F7 | Biochemical Sfp PPTase activity, qHTS | Potency, µM, actives largely listed as inhibitors | actives 3.5% (n = 310,000) | AID 1490, 2009;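 further: the enzyme is Sfp with the accession as filed and its product quenches rhodamine fluorescence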
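Fluorescence-quenching assay with 15 nM Sfp, 5 uM rhodamine-CoA and 12.5 uM BHQ-2-labelled ybbR peptide in pH 7.6 Hepes/MgCl2 buffer. Enzyme was pre-incubated with compound for 15 min at room temperature. Rate was taken from the 30-min fluorescence change (525/598 nm).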
GRP78 ERSR act: qHTS for Inducers of the Endoplasmic Reticulum Stress Response (ERSR) in Human Glioma: qHTS; Potency, µM, actives largely listed as activators; U87-MG GRP78 promoter luciferase reporter, 16 h; actives 0.02% (n = 420,000); AID 602332, 2012; further: series mostly up to about 76 µM; nearly all actives have a fitted effect of over 35% in size
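ERSR induction read as luciferase luminescence (Bright-Glo, 10 min at room temperature) in stably transfected human U87-MG glioma cells exposed to compounds for 16 h, using GRP78 as sensor.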
A number is an active result; – = inactive; ? = inconclusive; · = no result given; [ ] = dose if it differs, or a comment. This is one part of a sample in which hits are shown more often than they occur. The call rests on the fitted dose curve; in most records, active means well fitted curve in the direction sought with a large enough effect; inconclusive means small, poorly fitted or top-dose-only effect, or another doubt; inactive means no such curve, though single readings can be large; an effect the other way counts as inactive or inconclusive.

SMILES | G9a inh | 12-LOX inh | VDR inhibitor | Sfp PPTase inh | GRP78 ERSR act
O=C(c1ccc(Cl)c([N+](=O)[O-])c1)N1CCCc2ccccc21 | ? | – | – | – | –
Cc1ccc(CCNC(=O)C23CN(Cc4ccccc4)CC2C(c2cccc([N+](=O)[O-])c2)=NO3)cc1 (configuration not stated) | ? | – | – | – | –
CN(c1ccccc1)S(=O)(=O)c1cccc(NC(=O)Cn2cnc3c2c(=O)n(C)c(=O)n3C)c1 | ? | – | – | – | –
CC(/C=C/c1ccco1)=N/NC(=O)CNc1ccccc1C | – | – | ? | 50µM | –
Cc1c(N2C(=O)/C(=C\c3ccccc3O)SC2=S)c(=O)n(-c2ccccc2)n1C | 1.8µM | ? | ? | 13µM | –
Cc1ccc2[nH]c(=O)c3cc(C(=O)NCc4ccccc4Cl)sc3c2c1 | · | – | · | · | ·
CCN(CC)CCN(C(=O)c1ccc2c(c1)OCCO2)c1nc2ccc(C)cc2s1 | 79.4µM | – | – | – | –
O=C(Nc1ccc(F)c(F)c1)c1cc2cc(Br)ccc2oc1=O | · | – | · | · | ·
CN(C)/C=N/c1nc(Sc2ccc(C(F)(F)F)cc2[N+](=O)[O-])n[nH]1 | – | – | – | – | –
COc1ccc(-c2nnc(SCC(=O)Nc3ccccc3)[nH]c2=O)cc1 | · | – | · | · | ·
COc1cccc(OCc2nnc(C(=O)N3CCC[C@@H]3c3nc4ccccc4[nH]3)n2-c2ccccc2)c1OC | · | – | · | · | ·
COc1ccc(N2Cc3ccccc3C2=NC(=O)c2cccc([N+](=O)[O-])c2)cc1 | 20µM | – | – | – | –
O=C1[C@H]2CCC=C[C@H]2[C@H](c2ccccc2Br)N1Cc1ccccc1 | – | ? | 56µM | – | –
O=c1[nH]c2cc3c(cc2cc1C(c1nnnn1CC1CCCO1)N1CCCCCC1)OCCO3 (configuration not stated) | 11.2µM | – | – | – | –
COCCN1C(=O)c2n[nH]c(-c3ccco3)c2C1c1ccc(OC)c(OC)c1 (configuration not stated) | · | – | · | · | ·
CC(C)c1nnc(SCC(=O)N2CCc3ccccc32)n1N | ? | – | 79µM | – | –
O=C(c1ccc2c3n(nc2c1)-c1ccc(Cl)cc1CO3)N1CCCCC1 | –[12.7 µM] | – | – | 56µM | –
Cc1cc(N2CCN(C)CC2)nc(-c2ccccc2O)n1 | – | – | – | – | –
C=CCn1c(=O)c2c(nc(-n3nc(C)cc3C)n2CC(C)C)n(C)c1=O | · | – | · | · | ·
Cc1cc(C)c(NC(=O)C2=Cc3sc4c(c3CS2)CCCC4)c(C)c1 | · | 28.2µM | · | · | ·
O=C(Nc1ccc(F)cc1)Nc1cc(S(=O)(=O)N2CCOCC2)ccc1N1CCCC1 | 35.5µM | – | – | – | –
O=[N+]([O-])c1cc(CN2CCC(O)CC2)ccc1Cl | 13µM | ? | – | – | –
Cc1noc2c(NCCN(C)C)cc(-c3cccc(C(F)(F)F)c3)nc12 | · | – | · | · | ·
CCC(=O)Oc1oc(-c2ccccc2)nc1C=Nc1ccc(C)cc1 | ? | – | – | – | –
COc1ccc(S(=O)(=O)NNC(=O)c2csc(-n3nc(C)cc3C(F)(F)F)n2)cc1OC | 35µM | ? | – | – | –
SMILES | G9a inh | 12-LOX inh | VDR inhibitor | Sfp PPTase inh | GRP78 ERSR act
Cc1nc(SCC(=O)NN2C(=O)NC3(CCCCC3)C2=O)c2ccccc2n1 | · | – | · | · | ·
COc1ccc(-c2coc3c(C)c(OCCN4CCC(C)CC4)ccc3c2=O)cc1 | · | – | · | · | ·
CCCCOc1ccc(/C=C/C(=O)Nc2ccc(C(N)=O)cc2)cc1 | – | – | 79µM | – | –
Cc1cccc(NS(=O)(=O)c2ccc3c(c2)[C@H]2C=CC[C@H]2[C@@H](c2ccc(F)cc2)N3)c1 | 13µM | ? | – | · | –
COc1ccc(C2CC(=O)N3CN(Cc4ccccc4)CSC3=C2C#N)c(OC)c1 (configuration not stated) | · | 5.62µM | · | · | ·
COCCN=c1scc(-c2ccco2)n1/N=C/c1ccc(O)c(O)c1O | 10µM | ? | – | – | –
COC(=O)c1ccc(NC(CC(C)C)C(=O)OC)c([N+](=O)[O-])c1 (configuration not stated) | 39.8µM | – | – | – | –
CCNc1cc2c(cc1O)CCC1C2CCC2(C)C(O)CCC12 (configuration not stated) | · | ? | 79µM | · | –
CCCCOc1ccc(C2(C)NC(=O)NC2=O)cc1 (configuration not stated) | – | – | 25µM | – | –
Cn1ccnc1C(O)(CC(=O)Nc1ccccc1)C(F)(F)F (configuration not stated) | · | – | · | · | ·
COc1ccc(OC)c(S(=O)(=O)N/N=C(/C)c2ccc3c(c2)OCO3)c1 | 31.6µM | – | – | – | –
CCCOc1ccc(CN2C[C@@H](CO)[C@H](c3ccncc3)C2)cc1 | · | – | · | · | ·
CCC(=O)NC(=S)Nc1ccc(NC(=O)c2ccc(C)c([N+](=O)[O-])c2)cc1 | 7.9µM | – | – | – | –
CCc1n[nH]c(=S)n1/N=C/c1ccccn1 | –[0.501 µM] | ? | – | 50µM | –
CC1(C)CC(=O)/C(=C(\O)Cc2ccccc2)C(=NCCCCCC(=O)O)C1 | – | – | ? | – | –
Fc1ccc(OCc2nnc(-c3ccccc3)o2)cc1 | · | – | · | · | ·
COC(=O)c1ccc(C(NC(=O)OCc2ccccc2)/C(I)=C/[C@@H](C)C(=O)NCc2ccc(C)o2)cc1 (some centres not stated) | · | · | · | 40µM | ·
COc1ccc(C(=O)Nc2cccc(C)c2)cc1S(=O)(=O)N1CCOCC1 | – | – | – | – | –
COC(=O)C(C)N1C(=O)S/C(=C/c2ccc(OC)cc2)C1=O (configuration not stated) | · | – | · | · | ·
COc1ccc(-c2cc(-c3ccccc3)c(C#N)c(SCC(O)CS(=O)(=O)Cc3ccccc3)n2)cc1 (configuration not stated) | – | – | – | · | –
CC(OC(=O)CSc1ccc([N+](=O)[O-])cc1)C(=O)NCc1ccccc1 (configuration not stated) | –[0.501 µM] | · | 79µM | · | –
COc1cc(SSc2cc(OC)cc([N+](=O)[O-])c2N)c(N)c([N+](=O)[O-])c1 | 0.45µM | ? | 7.9µM | 2.5µM | –
Cn1ccc(NC(=O)CCc2nnc(-c3ccccc3)o2)n1 | · | – | · | · | ·
Nc1ccc(-c2nc3ccc(C(=O)O)cc3s2)cc1 | 40µM | – | – | 56µM | –
Cc1ccc(OCc2nnc(SCC(=O)N3CCOCC3)n2C)cc1 | – | – | – | – | –
CCOC(CNC(=O)CS(=O)Cc1nc(-c2cccc(OC)c2)oc1C)OCC (configuration not stated) | · | – | · | · | ·
